Active and inactive are the calls of the source. The calls were made as follows, unless noted: active = hit-call score of the fitted dose curve at least 0.9, where 1 is the maximum; inactive = score below 0.9.
Tests used:
[1] = read-out: Protein phosphatase 2A (PPP2R4), PTPA (gene 5524); assay: LTEA_HepaRG_PPP2R4: Life Technologies and Expression Analysis (LTEA) Assay for Protein phosphatase 2A (PPP2R4) using HepaRG (AID 2283522); conditions: mRNA level, 48 h; actives raise or lower the signal
Outline: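 Expression was quantified by Fluidigm qRT-PCR normalised to three housekeeping genes after 48 h treatment. Human HepaRG cells received an 8-point series from 100 µM downward by half-logs, in duplicate with 0.5% DMSO vehicle and 1 mM phenobarbital as induction control.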

[2] = read-out: Phosphatase and tensin (PTEN), PTEN (gene 5728); assay: LTEA_HepaRG_PTEN: Life Technologies and Expression Analysis (LTEA) Assay for Phosphatase and tensin (PTEN) using HepaRG (AID 2283523); conditions: mRNA level, 48 h; actives raise or lower the signal
Outline: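 HepaRG, 48 h exposure, 8-pt half-log series from 100 uM top, 0.5% DMSO vehicle, duplicates. Readout: Fluidigm qRT-PCR of PTEN transcript; housekeeping normalization (ACTB, GAPDH, POLR2A). Gain or loss fitted relative to DMSO baseline.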

[3] = read-out: solute carrier (SLC22A1), SLC22A1 (gene 6580); assay: LTEA_HepaRG_SLC22A1: Life Technologies and Expression Analysis (LTEA) Assay for solute carrier (SLC22A1) using HepaRG (AID 2283524); conditions: mRNA level, 48 h; actives raise or lower the signal;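 as to AC50: differentiated human HepaRG liver cells in serum-free induction medium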
Outline: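 qRT-PCR readout (TaqMan, Fluidigm arrays) of SLC22A1 transcript, normalized to three housekeeping genes; bidirectional curve fit relative to 0.5% DMSO vehicle. Differentiated human HepaRG cells, 48 h chemical exposure, top concentration 100 uM, half-log steps, eight points.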

[4] = read-out: Pyruvate Dehydrogenase Kinase 4 (PDK4), PDK4 (gene 5166); assay: LTEA_HepaRG_PDK4: Life Technologies and Expression Analysis (LTEA) Assay for Pyruvate Dehydrogenase Kinase 4 (PDK4) using HepaRG (AID 2283525); conditions: mRNA level, 48 h; actives raise or lower the signal
Outline: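 HepaRG (human liver line), 48 h chemical exposure, 8-pt half-log CRC top 100 uM, 0.5% DMSO vehicle, duplicates. Readout: TaqMan qRT-PCR of PDK4 mRNA, housekeeping-normalized; gain/loss fit relative to DMSO baseline.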

[5] = read-out: NAD(P)H dehydrogenase [quinone] 1 (NQO1), NQO1 (gene 1728); assay: LTEA_HepaRG_NQO1: Life Technologies and Expression Analysis (LTEA) Assay for NAD(P)H dehydrogenase [quinone] 1 (NQO1) using HepaRG (AID 2283526); conditions: mRNA level, 48 h; actives raise or lower the signal
Outline: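 NQO1 transcript induction or loss measured by TaqMan qRT-PCR, referenced to three housekeeping genes and fitted bidirectionally against 0.5% DMSO. HepaRG cultures exposed 48 h, duplicate, eight-point half-log series, top 100 uM.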

[6] = read-out: Nuclear factor erythroid 2-related factor 2 (Homo sapiens) (UniProt Q16236); assay: LTEA_HepaRG_NFE2L2: Life Technologies and Expression Analysis (LTEA) Assay for Nuclear factor erythroid 2-related factor 2 (NFE2L2) Transcription Factor using HepaRG (AID 2283527); conditions: mRNA level, 48 h; actives raise or lower the signal
Outline: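 HepaRG, 48 h dosing, 8-pt half-log series from 100 uM in 0.5% DMSO, duplicates. Read-out: NFE2L2 mRNA by qRT-PCR (ACTB/GAPDH/POLR2A normalization). Bidirectional curve fit vs DMSO baseline.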

[7] = read-out: succinate dehydrogenase complex iron sulfur subunit B (SDHB), SDHB (gene 6390); assay: LTEA_HepaRG_SDHB: Life Technologies and Expression Analysis (LTEA) Assay for succinate dehydrogenase complex iron sulfur subunit B (SDHB) using HepaRG (AID 2283528); conditions: mRNA level, 48 h; actives raise or lower the signal
Outline: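 SDHB transcript level read by TaqMan qRT-PCR, housekeeping-normalised (ACTB, GAPDH, POLR2A), after 48 h chemical treatment of plated HepaRG cells; eight concentrations top 100 uM, half-log steps, 0.5% DMSO, duplicates; fitted both directions against DMSO.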

[8] = read-out: Signal transducer and activator of transcription 3 (Homo sapiens) (UniProt P40763); assay: LTEA_HepaRG_STAT3: Life Technologies and Expression Analysis (LTEA) Assay for Signal transducer and activator of transcription (STAT3) using HepaRG (AID 2283529); conditions: mRNA level, 48 h; actives raise or lower the signal
Outline: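 HepaRG, 48 h exposure, 8-pt half-log series (top 100 uM), 0.5% DMSO vehicle, duplicates. Readout: STAT3 transcript by Fluidigm qRT-PCR, housekeeping-normalized; bidirectional fit vs DMSO baseline.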

[9] = read-out: solute carrier (SLCO1B1), SLCO1B1 (gene 10599); assay: LTEA_HepaRG_SLCO1B1: Life Technologies and Expression Analysis (LTEA) Assay for solute carrier (SLCO1B1) using HepaRG (AID 2283530); conditions: mRNA level, 48 h; actives raise or lower the signal
Outline: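 SLCO1B1 transcript levels were quantified by TaqMan qRT-PCR using three housekeeping genes for normalization. This followed 48 h chemical exposure (100 uM top, half-log, 8 points, 0.5% DMSO) of HepaRG liver cells, with gain or loss fitted relative to DMSO.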

[10] = read-out: sulfotransferase 2A1 (SULT2A1), SULT2A1 (gene 6822); assay: LTEA_HepaRG_SULT2A1: Life Technologies and Expression Analysis (LTEA) Assay for sulfotransferase 2A1 (SULT2A1) using HepaRG (AID 2283531); conditions: mRNA level, 48 h; actives raise or lower the signal
Outline: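 Expression change of SULT2A1, by qRT-PCR with three housekeeping-gene normalization, was scored bidirectionally versus DMSO. Cells: differentiated HepaRG, dosed in duplicate for 48 h across 8 points, highest 100 µM, half-log dilution, 0.5% DMSO.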

[11] = read-out: Transforming Growth Factor (TGFA), TGFA (gene 7039); assay: LTEA_HepaRG_TGFA: Life Technologies and Expression Analysis (LTEA) Assay for Transforming Growth Factor (TGFA) using HepaRG (AID 2283532); conditions: mRNA level, 48 h; actives raise or lower the signal
Outline: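 qRT-PCR read-out of TGFA transcript, normalized to three housekeeping genes, fitted bidirectionally against 0.5% DMSO baseline. Human HepaRG cultures received chemicals for 48 h at eight half-log concentrations, top 100 uM.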

[12] = read-out: Transforming Growth Factor (TGFB1), TGFB1 (gene 7040); assay: LTEA_HepaRG_TGFB1: Life Technologies and Expression Analysis (LTEA) Assay for Transforming Growth Factor (TGFB1) Transporter using HepaRG (AID 2283533); conditions: mRNA level, 48 h; actives raise or lower the signal
Outline: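 TGFB1 transcript measured by qRT-PCR with normalisation to three housekeeping genes (ACTB, GAPDH, POLR2A); human HepaRG line treated in duplicate for 48 hr with an 8-point series topping at 100 uM, 0.5% DMSO vehicle, bidirectionally fitted.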

TIMP1, TIMP1 (gene 7076) = assay: LTEA_HepaRG_TIMP1: Life Technologies and Expression Analysis (LTEA) Assay for TIMP1 using HepaRG (AID 2283534); conditions: mRNA level, 48 h; actives raise or lower the signal
Outline: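 Bidirectional change in TIMP1 transcript versus 0.5% DMSO, measured by TaqMan qRT-PCR with three housekeeping genes for normalization. HepaRG human liver cells dosed 48 h in duplicate, top concentration 100 uM with half-log dilutions.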

[13] = read-out: Tumor necrosis factor receptor 1 (TNFRSF1A), TNFRSF1A (gene 7132); assay: LTEA_HepaRG_TNFRSF1A: Life Technologies and Expression Analysis (LTEA) Assay for Tumor necrosis factor receptor 1 (TNFRSF1A) using HepaRG (AID 2283535); conditions: mRNA level, 48 h; actives raise or lower the signal
Outline: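 mRNA measured by qRT-PCR (TaqMan, Fluidigm arrays) against ACTB/GAPDH/POLR2A housekeepers after 48 h chemical exposure of HepaRG cells. Top concentration 100 uM, half-log 8-point series, duplicates; vehicle 0.5% DMSO, both fit directions.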

[14] = read-out: Thyroid Hormone Responsive (THRSP), THRSP (gene 7069); assay: LTEA_HepaRG_THRSP: Life Technologies and Expression Analysis (LTEA) Assay for Thyroid Hormone Responsive (THRSP) using HepaRG (AID 2283536); conditions: mRNA level, 48 h; actives raise or lower the signal
Outline: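 qRT-PCR read-out (Fluidigm TaqMan), housekeeping-normalized (ACTB/GAPDH/POLR2A). HepaRG, 48 h chemical exposure, 8-pt half-log series from 100 uM in 0.5% DMSO, duplicates. Bidirectional curve fit vs 0.5% DMSO baseline.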

[15] = read-out: Cellular tumor antigen p53 (Homo sapiens) (UniProt P04637); assay: LTEA_HepaRG_TP53: Life Technologies and Expression Analysis (LTEA) Assay for Tumor Protein P53 (TP53) using HepaRG (AID 2283537); conditions: mRNA level, 48 h; actives raise or lower the signal
Outline: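 TP53 transcript measured by qRT-PCR, normalized to three housekeeping genes, after 48 h treatment of human HepaRG cultures with chemicals from 100 uM downward in half-log steps (0.5% DMSO vehicle, serum-free induction medium). Up- or down-regulation fitted against DMSO.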

[16] = read-out: UDP glucuronosyltransferase (UGT1A1), UGT1A1 (gene 54658); assay: LTEA_HepaRG_UGT1A1: Life Technologies and Expression Analysis (LTEA) Assay for UDP glucuronosyltransferase (UGT1A1) using HepaRG (AID 2283538); conditions: mRNA level, 48 h; actives raise or lower the signal
Outline: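 UGT1A1 transcript level, measured by qRT-PCR with three housekeeping genes for normalization, after 48 h treatment of human HepaRG cells (0.5% DMSO, duplicates, up to 100 uM, half-log steps, 8 points). Curves fit both directions against DMSO baseline.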

[17] = read-out: X-box binding protein 1 (XBP1), XBP1 (gene 7494); assay: LTEA_HepaRG_XBP1: Life Technologies and Expression Analysis (LTEA) Assay for X-box binding protein 1 (XBP1) using HepaRG (AID 2283540); conditions: mRNA level, 48 h; actives raise or lower the signal
Outline: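 XBP1 transcript by qRT-PCR (housekeeping-normalized: ACTB, GAPDH, POLR2A) after 48 h chemical treatment of HepaRG cells, 8-point half-log series topping at 100 uM, vehicle 0.5% DMSO. Gain and loss of signal fitted relative to DMSO.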

[18] = LTEA_HepaRG_LDH_cytotoxicity: Cytotoxicity Assessment in the Life Technologies and Expression Analysis (LTEA) Assay (AID 2283563; active = hit-call score of the fitted dose curve at least 0.9, where 1 is the maximum;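 as to AC50: LDH activity released into spent culture medium as a marker of cell death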)
Outline: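 LDH release into culture medium read after 48 h chemical treatment of HepaRG cells. Duplicate wells, eight-point half-log series topping at 100 uM, 0.5% DMSO vehicle and baseline.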

[19] = read-out: UDP glucuronosyltransferase (UGT1A6), UGT1A6 (gene 54578); assay: LTEA_HepaRG_UGT1A6: Life Technologies and Expression Analysis (LTEA) Assay for UDP glucuronosyltransferase (UGT1A6) using HepaRG (AID 2283539); conditions: mRNA level, 48 h; actives raise or lower the signal
Outline: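 Expression was quantified by TaqMan qRT-PCR on Fluidigm arrays with ACTB/GAPDH/POLR2A normalization and bidirectional fitting against 0.5% DMSO. HepaRG cells (~100,000/well) were treated in duplicate for 48 h at eight half-log concentrations up to 100 uM in serum-free induction medium.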

Chain of Nuclear factor erythroid 2-related factor 2 (Homo sapiens) (Q16236 whole entry, looked up): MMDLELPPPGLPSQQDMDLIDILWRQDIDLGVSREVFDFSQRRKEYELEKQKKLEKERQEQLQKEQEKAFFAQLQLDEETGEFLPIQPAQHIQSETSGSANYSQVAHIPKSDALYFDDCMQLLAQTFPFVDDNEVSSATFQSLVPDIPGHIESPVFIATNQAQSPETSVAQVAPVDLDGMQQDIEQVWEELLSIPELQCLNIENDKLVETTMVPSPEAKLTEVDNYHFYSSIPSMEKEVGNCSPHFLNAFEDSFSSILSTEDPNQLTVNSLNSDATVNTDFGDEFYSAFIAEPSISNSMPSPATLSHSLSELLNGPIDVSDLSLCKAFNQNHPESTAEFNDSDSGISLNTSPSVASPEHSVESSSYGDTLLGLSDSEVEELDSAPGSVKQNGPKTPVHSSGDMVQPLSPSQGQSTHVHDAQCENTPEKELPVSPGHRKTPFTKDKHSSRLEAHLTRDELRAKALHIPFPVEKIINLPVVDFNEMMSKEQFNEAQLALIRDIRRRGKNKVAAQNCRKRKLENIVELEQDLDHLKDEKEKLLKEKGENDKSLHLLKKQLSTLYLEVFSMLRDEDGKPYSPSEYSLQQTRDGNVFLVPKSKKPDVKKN
Chain of Cellular tumor antigen p53 (Homo sapiens) (P04637 whole entry, looked up): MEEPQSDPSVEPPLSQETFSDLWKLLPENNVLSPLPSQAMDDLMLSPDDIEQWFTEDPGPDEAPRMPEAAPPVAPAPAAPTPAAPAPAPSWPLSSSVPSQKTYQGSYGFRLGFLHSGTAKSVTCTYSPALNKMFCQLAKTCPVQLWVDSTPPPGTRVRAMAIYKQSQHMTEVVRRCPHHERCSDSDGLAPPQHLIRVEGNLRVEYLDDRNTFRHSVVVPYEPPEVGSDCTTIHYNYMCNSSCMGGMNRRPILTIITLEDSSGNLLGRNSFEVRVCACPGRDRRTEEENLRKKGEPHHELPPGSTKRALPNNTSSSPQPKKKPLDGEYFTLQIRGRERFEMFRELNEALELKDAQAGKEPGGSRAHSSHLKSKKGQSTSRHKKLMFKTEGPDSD
Chain of Signal transducer and activator of transcription 3 (Homo sapiens) (P40763 whole entry, looked up): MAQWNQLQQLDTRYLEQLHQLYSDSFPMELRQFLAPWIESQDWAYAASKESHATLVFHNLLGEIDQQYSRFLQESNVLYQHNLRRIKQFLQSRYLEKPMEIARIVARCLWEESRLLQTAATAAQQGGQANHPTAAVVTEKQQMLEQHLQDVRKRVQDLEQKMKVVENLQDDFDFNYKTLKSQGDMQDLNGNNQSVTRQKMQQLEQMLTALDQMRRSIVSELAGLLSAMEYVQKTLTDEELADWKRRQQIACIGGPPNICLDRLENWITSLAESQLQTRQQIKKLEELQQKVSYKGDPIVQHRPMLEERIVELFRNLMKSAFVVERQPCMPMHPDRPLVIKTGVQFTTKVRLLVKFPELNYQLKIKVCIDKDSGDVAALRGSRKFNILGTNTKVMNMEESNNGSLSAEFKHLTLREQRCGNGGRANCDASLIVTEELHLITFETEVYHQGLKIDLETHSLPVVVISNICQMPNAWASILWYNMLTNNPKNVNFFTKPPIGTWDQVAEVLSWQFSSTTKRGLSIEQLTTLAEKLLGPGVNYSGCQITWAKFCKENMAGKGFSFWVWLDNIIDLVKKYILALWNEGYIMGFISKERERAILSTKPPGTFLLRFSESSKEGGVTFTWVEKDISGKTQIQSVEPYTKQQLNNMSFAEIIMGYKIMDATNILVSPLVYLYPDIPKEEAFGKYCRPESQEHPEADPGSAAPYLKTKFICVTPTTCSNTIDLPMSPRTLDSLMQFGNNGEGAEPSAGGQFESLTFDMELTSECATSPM

With `CCCCOC(=O)c1ccccc1C(=O)OCc1ccccc1` the AC50 [1] was 0.349 µM (active), the outcome [2] was “inactive” and the outcome [3] was “inactive”. For the same compound, the outcome [4] was “inactive”, the outcome [5] was “inactive” and the outcome [6] was “inactive”. The outcome [7] was “inactive”, the outcome [8] was “inactive” and the outcome [9] was “inactive”. The outcome [10] was “inactive”, the outcome [11] was “inactive” and the outcome [12] was “inactive”. The outcome (TIMP1, TIMP1 (gene 7076)) was “inactive”, the outcome [13] was “inactive” and the outcome [14] was “inactive”. For the same compound, the outcome [15] was “inactive”, the outcome [16] was “inactive” and the outcome [17] was “inactive”. The outcome [18] was “inactive”.
In the case of `CCCCCCCCn1sccc1=O`, the outcome [1] is reported as “inactive”, the outcome [2] is reported as “inactive” and the AC50 [3] is reported as 78.4 µM (active). The AC50 [4] was 34.4 µM (active), the outcome [5] was “inactive” and the outcome [6] was “inactive”. The outcome [7] was “inactive”, the outcome [8] was “inactive” and the AC50 [9] was 84.1 µM (active). For the same compound, the outcome [10] was “inactive”, the outcome [11] was “inactive” and the outcome [12] was “inactive”. For the same compound, the outcome (TIMP1, TIMP1 (gene 7076)) was “inactive”, the outcome [13] was “inactive” and the AC50 [14] was 87.3 µM (active). For the same compound, the outcome [15] was “inactive”, the outcome [16] was “inactive” and the AC50 [19] was 81.3 µM (active). The outcome [17] was “inactive” and the AC50 [18] was 79.7 µM (active).
For `O=Cc1ccco1`, the outcome [1] was “inactive”, the outcome [2] was “inactive” and the outcome [3] was “inactive”. For the same compound, the outcome [4] was “inactive”, the outcome [5] was “inactive” and the outcome [6] was “inactive”. The outcome [7] was “inactive”, the outcome [8] was “inactive” and the outcome [9] was “inactive”. For the same compound, the outcome [10] was “inactive”, the outcome [11] was “inactive” and the outcome [12] was “inactive”. The outcome (TIMP1, TIMP1 (gene 7076)) was “inactive”, the outcome [13] was “inactive” and the outcome [14] was “inactive”. For the same compound, the outcome [15] was “inactive”, the outcome [16] was “inactive” and the outcome [17] was “inactive”.
With `CC(C)(O)c1cnn2c(-c3ccc(F)c(-c4c(F)cccc4C#N)c3)cnc2n1` the outcome [1] was “inactive”, the outcome [2] was “inactive” and the AC50 [3] was 9.92 µM (active). For the same compound, the outcome [4] was “inactive”, the outcome [5] was “inactive” and the AC50 [6] was 6.33 µM (active). The outcome [7] was “inactive”, the outcome [8] was “inactive” and the outcome [9] was “inactive”. For the same compound, the outcome [10] was “inactive”, the AC50 [11] was 12.6 µM (active) and the outcome [12] was “inactive”. For the same compound, the outcome (TIMP1, TIMP1 (gene 7076)) was “inactive”, the outcome [13] was “inactive” and the outcome [14] was “inactive”. The outcome [15] was “inactive”, the AC50 [16] was 0.268 µM (active) and the outcome [17] was “inactive”. For the same compound, the outcome [18] was “inactive”.

— PubChem BioAssay (EPA / NIEHS)
